The record followed here is PubChem BioAssay (Tox21).

Assay [1] can be described thus: A CellTox Green Cytotoxicity Assay to monitor cytotoxicity in HEK293 cells - 32 hour (AID 1224881). Further: nearly all actives have a fitted effect of over 40% in size. The gist of the method:
(§1)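 Homogeneous no-lysis format: HEK293 cell suspension mixed with CellTox Green reagent, seeded, incubated 5 h at 37 C/5% CO2, then dosed by pintool with compound in DMSO.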

Assay [2] is described as follows: A CellTox Green Cytotoxicity Assay to monitor cytotoxicity in HepG2 cells - 0 hour (AID 1224882). Further: nearly all actives have a fitted effect of over 35% in size. The essentials:
(§2)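 Fluorescent DNA-binding dye, 600 HepG2 cells/well, 5 h preincubation then compound in DMSO; same plates read at 0–40 h, 37 C.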

The nature of assay [3]: A CellTox Green Cytotoxicity Assay to monitor cytotoxicity in HepG2 cells - 32 hour (AID 1224883). Further: nearly all actives have a fitted effect of over 50% in size. The essentials: as §2
Assay [4] is described as follows: A CellTox Green Cytotoxicity Assay to monitor cytotoxicity in HEK293 cells - 8 hour (AID 1224884). Further: nearly all actives have a fitted effect of over 35% in size. The essentials:
as §1

A short description of assay [5]: qHTS RealTime-Glo MT Cell Viability Assay in HepG2 cells - 16 hour (AID 1224885). Further: nearly all actives have a fitted effect of over 50% in size. The essentials:
(§3)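 Cells + NanoLuc/prosubstrate dispensed (600 cells/well) → 5 h at 37 C/5% CO2 → compounds in DMSO transferred → 40 h incubation at 37 C, luminescence read at 0, 8, 16, 24, 32, 40 h.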
For orientation: In qHTS, concentration-response curves come from the screen itself.

Assay [6] is described as follows: qHTS RealTime-Glo MT Cell Viability Assay in HEK293 cells - 24 hour (AID 1224886). Further: top concentration of the series differs between compounds; nearly all actives have a fitted effect of over 50% in size. The gist of the method: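 Tox21 10K qHTS, HEK293, 600 cells/well, RealTime-Glo reagent co-dispensed with cells; 5 h preincubation, compound by pintool, 37 C, luminescence at 0–40 h.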
Assay [7] is described as follows: qHTS RealTime-Glo MT Cell Viability Assay in HEK293 cells - 8 hour (AID 1224887). Further: top concentration of the series differs between compounds; nearly all actives have a fitted effect of over 50% in size. The essentials: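 Measured as luminescence from the same continuously cultured HEK293 wells at successive time points (0, 8, 16, 24, 32, 40 h) after compound addition. Reagent present from seeding; dosing at 5 h; incubation 37 C.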
Assay [8] in a line: A CellTox Green Cytotoxicity Assay to monitor cytotoxicity in HEK293 cells - 16 hour (AID 1224888). Further: nearly all actives have a fitted effect of over 35% in size. The essentials: as §1
Assay [9] is described as follows: qHTS RealTime-Glo MT Cell Viability Assay in HepG2 cells - 0 hour (AID 1224889). Further: nearly all actives have a fitted effect of over 50% in size. Further: potency means the concentration at half of the fitted maximal effect. The gist of the method:
as §3

Assay [10] can be described thus: A CellTox Green Cytotoxicity Assay to monitor cytotoxicity in HepG2 cells - 8 hour (AID 1224890). Further: nearly all actives have a fitted effect of over 45% in size. The gist of the method: as §2
Assay [11] is described as follows: qHTS assay to identify small molecule antagonists of the estrogen receptor alpha (ER-alpha) signaling pathway using the BG1 cell line in the presence of 0.1 nM 17-beta-estradiol - cell viability counter screen (AID 1259241). Further: nearly all actives have a fitted effect of over 40% in size. The essentials: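 Cytotoxicity counter-screen: live-cell protease activity measured by fluorescence (30 min reagent step) in the same wells. Cells were VM7Luc4E2 with endogenous ER-alpha and ERE-driven luciferase, treated 22 hr at 37C alongside 0.1 nM 17beta-estradiol final.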

The nature of assay [12]: qHTS assay to identify small molecule antagonists of the androgen receptor (AR) signaling pathway using the MDA cell line in the presence of 0.5 nM R1881 - cell viability counter screen (AID 1259242). Further: nearly all actives have a fitted effect of over 45% in size. The gist of the method: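 Human breast carcinoma MDA-kb2 cells, cultured without CO2, receive compounds alongside 0.5 nM (final) R1881 agonist. After 16 hr at 37C, viability is taken as live-cell protease signal.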

Assay [13] deals with Estrogen receptor (Homo sapiens) (UniProt P03372). As to the kind of experiment: qHTS assay to identify small molecule antagonists of the estrogen receptor alpha (ER-alpha) signaling pathway using the BG1 cell line in the presence of 0.1 nM 17-beta-estradiol (AID 1259244). Further: nearly all actives have a fitted effect of over 50% in size. The gist of the method: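 Seeding of stripped-serum-adapted VM7Luc4E2 cells, 24 h attachment, compound transfer, then 0.1 nM final 17beta-estradiol; after 22 h incubation, ONE-Glo reagent and luminescence reading.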
Chain of Estrogen receptor (Homo sapiens) (P03372 whole entry, looked up): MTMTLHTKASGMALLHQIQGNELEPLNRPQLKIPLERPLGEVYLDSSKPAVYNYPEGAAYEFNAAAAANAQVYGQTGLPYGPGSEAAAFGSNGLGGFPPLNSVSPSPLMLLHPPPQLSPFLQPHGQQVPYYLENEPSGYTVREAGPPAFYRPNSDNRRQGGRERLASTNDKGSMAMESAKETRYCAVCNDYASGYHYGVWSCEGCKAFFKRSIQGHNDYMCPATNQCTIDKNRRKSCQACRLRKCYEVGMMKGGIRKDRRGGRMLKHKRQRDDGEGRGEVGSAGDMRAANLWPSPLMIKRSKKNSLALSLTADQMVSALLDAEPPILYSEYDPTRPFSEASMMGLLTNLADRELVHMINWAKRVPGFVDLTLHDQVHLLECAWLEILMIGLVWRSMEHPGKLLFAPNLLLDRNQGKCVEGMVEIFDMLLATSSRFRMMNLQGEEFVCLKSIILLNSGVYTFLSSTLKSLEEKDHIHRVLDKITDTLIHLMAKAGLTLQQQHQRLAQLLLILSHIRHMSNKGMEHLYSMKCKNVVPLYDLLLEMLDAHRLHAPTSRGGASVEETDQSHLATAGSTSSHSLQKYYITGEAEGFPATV

Assay [14] can be described thus: qHTS assay to identify small molecule HDAC inhibitors (AID 1259364).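 Further: wild-type HCT-116 cells with endogenous class I/II HDAC activity; top concentration of the series differs between compounds; nearly all actives have a fitted effect of over 45% in size.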 The gist of the method: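 After a 2 hr compound incubation (37C, 5% CO2), HCT-116 cells seeded at 1,500/well the day before received HDAC-Glo reagent; signal read as luminescence after 30 min at room temperature.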
A short description of assay [15]: qHTS assay to identify small molecule HDAC inhibitors - cell viability counter screen (AID 1259365). The gist of the method:
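CellTiter-Glo luminescence (30 min, room temperature) reported viability after a 2 h compound exposure at 37 C. Cells: wild-type HCT-116, 1,500 per well, seeded the night before.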

A short description of assay [16]: qHTS assay to identify small molecule agonists of the sonic hedgehog signaling (Shh) pathway - cell viability counter screen (AID 1259366). Further: nearly all actives have a fitted effect of over 50% in size. The essentials: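 Cytotoxicity counter screen: CellTiter-Fluor reagent added after 23 h compound exposure, then 1 h at 37C and fluorescence read. Cells were 3T3 Gli1-Luc, seeded 2,000 per well and dosed 4 h post-plating.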

Assay [17] is described as follows: qHTS assay to identify small molecule antagonists of the sonic hedgehog signaling (Shh) pathway - cell viability counter screen (AID 1259367). Further: nearly all actives have a fitted effect of over 55% in size. The gist of the method:
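Cytotoxicity was assessed in parallel with Shh reporter activity by measuring live-cell protease fluorescence (CellTiter-Fluor) in NIH/3T3 cells stably carrying Gli1-Luc, treated with compound under conditioned medium stimulation for 23 hr plus 1 hr reagent incubation.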

Assay [18] in a line: qHTS assay to identify small molecule agonists of the sonic hedgehog signaling (Shh) pathway (AID 1259368; calls by dose curve;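 further: NIH/3T3-derived 3T3Gli1-Luc cells carrying a stable Gli1-driven firefly luciferase reporter; series mostly up to about 92 µM; nearly all actives have a fitted effect of over 15% in size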). The essentials:
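Stable NIH/3T3 Gli1-Luc reporter clone; 24 hr cpd exposure after a 4 hr settling period; luminescence endpoint.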

The nature of assay [19]: qHTS assay to identify small molecule antagonists of the sonic hedgehog signaling (Shh) pathway (AID 1259369; calls by dose curve; further: nearly all actives have a fitted effect of over 45% in size). The gist of the method:
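Gli1 transcriptional reporter (firefly Luc) in NIH/3T3 background, conditioned-medium activated. 24hr exposure, luminescence endpoint.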

Assay [20] can be described thus: qHTS assay to identify small molecule phospholipidosis (PLD) inducers (AID 1259344; active means well fitted curve in the direction sought with a large enough effect; an effect the other way counts as inactive or inconclusive). The gist of the method: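 Cells (HepG2, 900 per well) attach for 4 h, receive LipidTOX Red and compound together, incubate 24 h at 37 C, are fixed 30 min with paraformaldehyde/Hoechst, then imaged at one site per well.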

SMILES strings stand for the structures. Where “and” joins values, the source holds several entries; their conditions need not be identical. Equal values may be shown once. Records with an inconclusive call do not appear. Calls of active or inactive are those of the source. Unless noted, the call rests on the fitted dose curve; in most records, active means well fitted curve in the direction sought with a large enough effect in the repeat runs; inconclusive means weak or mixed curves; inactive means no such curve, though single readings can be large; an effect the other way counts as inactive or inconclusive.

As for `OCC(O)CO`, the Potency result in assay [1], in assay [2], in assay [3], in [4], in assay [5] and in assay [6] was “inactive” throughout. Besides, the Potency entry in [7], in [8], in [9], in [10], in assay [11] and in [12] was “inactive” in each case. Besides, the Potency entry in assay [13], in assay [14], in assay [16], in assay [17], in assay [18] and in [19] was “inactive” throughout. For the same compound, the call in [15] was inactive.
Consider `O=C(O)C(F)(F)C(F)(F)C(F)(F)C(F)(F)C(F)(F)C(F)(F)C(F)(F)F`, for which the Potency entry in [1], in [2], in assay [3], in assay [4], in assay [5] and in [6] was “inactive” throughout. Moreover, the Potency result in assay [7], in [8], in assay [9], in assay [10], in [11] and in assay [12] was “inactive” in each case. In addition, the Potency result in assay [14], in assay [16], in assay [17], in assay [18] and in assay [19] was “inactive” each time. In addition, the result in [15] was inactive.
As for `Nc1cccnc1`, the Potency entry in assay [1], in assay [2], in assay [3], in assay [4], in assay [5] and in assay [6] was “inactive” in each case. In addition, the Potency entry in [7], in assay [8], in [9], in assay [10], in assay [11] and in assay [12] was “inactive” throughout. Further, the Potency result in assay [13], in assay [16], in assay [17], in assay [18] and in assay [19] was “inactive” each time. Further, the result in [15] was inactive.
As to `C=C(C)C(=O)OCC1CO1` (stereo not drawn), the Potency result in assay [1], in assay [2], in [3], in [4], in assay [5] and in assay [6] was “inactive” in each case. Moreover, the Potency result in assay [7], in [8], in [9], in assay [10], in assay [11] and in assay [12] was “inactive” each time. The Potency result in [13], in assay [14], in assay [16], in assay [17], in [18] and in [19] was “inactive” throughout. In addition, the call in assay [15] was inactive.
As to `O=c1oc2ccccc2c(O)c1C(CC(O)c1ccc(-c2ccc(Br)cc2)cc1)c1ccccc1` (stereo not drawn), the Potency result in assay [1], in assay [2], in assay [3], in assay [4], in [5] and in [6] was “inactive” in each case. Moreover, the Potency result in assay [7], in [8], in assay [10], in assay [11], in [12] and in assay [13] was “inactive” throughout. Moreover, the Potency entry in assay [14], in assay [16], in assay [17], in [18] and in assay [19] was “inactive” each time. The Potency in assay [9] was 20.7 µM (active) and 21.3 µM (active). For the same compound, the compound was classed as inactive in assay [20] and in assay [15].
For `CNC(=O)Oc1cccc2c1OC(C)(C)O2`, the Potency result in assay [1], in assay [2], in assay [3], in [4], in assay [5] and in assay [6] was “inactive” in each case. The Potency entry in assay [7], in assay [8], in [9], in [10], in [11] and in assay [12] was “inactive” each time. Also, the Potency result in assay [13], in assay [14], in [16], in [17], in assay [18] and in assay [19] was “inactive” in each case. Also, in assay [15], the outcome was inactive.
